# Experimental data reported in article PMC4336329 (PLoS ONE, 2015).
# Hit rate of the full screen: of about 310,000 compounds, about 14,000 (4.5%) showed an effect of 50% or more. The effect is printed as a negative number. What follows is part of a selection rich in strong results, with near analogues and random picks from the rest.
# Target: human ether-à-go-go-related gene (hERG) potassium channel (human, UniProt Q12809)
# Assay: primary screen, population patch clamp on CHO cells stably expressing hERG; higher = less effect of the substance
# 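Note: peak tail current of the secondary pulse compared with the same well before compound.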
# Sequence of human ether-à-go-go-related gene (hERG) potassium channel (Q12809 whole entry, looked up): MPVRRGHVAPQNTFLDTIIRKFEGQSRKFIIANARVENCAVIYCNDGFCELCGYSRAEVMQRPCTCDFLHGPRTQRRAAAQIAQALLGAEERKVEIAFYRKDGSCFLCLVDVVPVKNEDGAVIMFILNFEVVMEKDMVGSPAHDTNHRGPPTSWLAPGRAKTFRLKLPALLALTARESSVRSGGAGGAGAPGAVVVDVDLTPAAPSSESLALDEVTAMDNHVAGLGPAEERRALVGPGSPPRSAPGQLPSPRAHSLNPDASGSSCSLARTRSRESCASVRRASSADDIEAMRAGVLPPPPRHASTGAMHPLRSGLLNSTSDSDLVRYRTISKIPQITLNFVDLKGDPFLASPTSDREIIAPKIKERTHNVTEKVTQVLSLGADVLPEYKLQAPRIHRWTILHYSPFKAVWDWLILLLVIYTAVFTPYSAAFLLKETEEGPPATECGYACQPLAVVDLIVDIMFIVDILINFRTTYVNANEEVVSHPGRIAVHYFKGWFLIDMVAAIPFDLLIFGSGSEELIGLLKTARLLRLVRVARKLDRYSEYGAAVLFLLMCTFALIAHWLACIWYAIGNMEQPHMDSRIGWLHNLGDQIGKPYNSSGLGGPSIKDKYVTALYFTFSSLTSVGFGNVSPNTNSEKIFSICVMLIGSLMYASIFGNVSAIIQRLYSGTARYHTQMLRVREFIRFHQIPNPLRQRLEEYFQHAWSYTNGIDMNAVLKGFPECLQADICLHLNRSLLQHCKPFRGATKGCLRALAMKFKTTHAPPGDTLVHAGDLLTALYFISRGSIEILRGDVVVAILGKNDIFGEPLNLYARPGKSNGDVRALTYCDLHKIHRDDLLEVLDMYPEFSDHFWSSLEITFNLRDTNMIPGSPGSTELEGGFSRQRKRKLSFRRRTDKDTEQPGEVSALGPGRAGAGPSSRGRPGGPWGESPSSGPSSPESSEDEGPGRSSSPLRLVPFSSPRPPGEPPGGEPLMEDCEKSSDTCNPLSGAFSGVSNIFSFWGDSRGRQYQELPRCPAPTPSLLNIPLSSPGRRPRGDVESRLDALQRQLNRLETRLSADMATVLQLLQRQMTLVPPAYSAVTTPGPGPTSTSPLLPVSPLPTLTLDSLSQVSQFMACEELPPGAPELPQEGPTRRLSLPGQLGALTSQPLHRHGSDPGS
row,SMILES,"hERG current change (%, negative = inhibition) at 10uM [%]"
1,O=C(OCC(=O)c1ccc([N+](=O)[O-])cc1)/C(=C\c1ccc(Cl)cc1)NC(=O)c1ccccc1,-64.4
2,CCOC(=O)C1(CCc2ccccc2)CCN(Cc2ccc(O)cc2)CC1,-83.4
3,CCN1/C(=C2/SC(=S)N(C)C2=O)C=Cc2cc(C)ccc21,-1.96
4,O=C(CCSCCc1ccccn1)Nc1c(F)c(F)c(F)c(F)c1F,-23.3
5,NC(=O)C1(N2CCCCC2)CCN(C2CC(=O)N(Cc3ccc(N4CCCC4=O)cc3)C2=O)CC1 (centres unmarked),5.32
6,Cc1nc2ncnn2c(C)c1CCC(=O)N1CCN(c2ccccn2)CC1,-33.3
7,O=C(C1=C[C@@H](c2ccc(C(F)(F)F)cc2)C[C@@H](OCCCCO)O1)N1CCOCC1,-3.65
8,COc1ccc(CN(CC(=O)NCc2ccccc2)C(=O)CCC(=O)Nc2ccccn2)cc1,-21.1
9,Nc1ccccc1SCC1CSc2nc3ccccc3c(=O)n21 (centres unmarked),-45.2
10,O=C(c1ccco1)N1CCN(c2ncnc3c(-c4ccccc4)nsc23)CC1,-14.2
11,Cl.Clc1ccc(CNC2CCCC2)cc1,-13.1
12,O=C(COc1ccccc1)N(Cc1ccco1)C1CCS(=O)(=O)C1 (centres unmarked),-11.5
13,COc1ccc(Cn2c(O)c(C=NCCN3CCOCC3)c(=O)[nH]c2=O)cc1,-14.4
14,O=C(CCN1CCN(c2ccccc2)CC1)Nc1nccs1,-9.77
15,Cc1ccc(CN2CCCN(Cc3ccccc3C)S2(=O)=O)cc1,21.1
16,CC(=O)c1ccc(OCc2cc(C(=O)N(C)Cc3nc4c(C)cccc4[nH]3)no2)cc1,-10.7
17,CC(=O)n1nc(-c2cccnc2)nc1N,-7.75
18,COc1ccc2ccccc2c1-c1sc(Nc2ccccc2)n[n+]1-c1ccc(F)cc1.[Cl-],-57.4
19,O=C(COc1ccc2ccccc2c1Br)Nn1cnnc1,-1.78
20,CCn1c(=O)n(CC)c2cc(NC(=O)CSc3ccc([N+](=O)[O-])cn3)ccc21,-5.04
21,CN(C)c1ccc(/C=C(/NC(=O)c2ccccc2)C(=O)NCCN2CCOCC2)cc1,4.15
22,CCc1ccc(C(=O)c2cncc(Br)c2)cc1,-18.3
23,COc1ccc(CCNC(=S)Nc2cc(C)ccc2C)cc1,-15.9

row,SMILES,"hERG current change (%, negative = inhibition) at 10uM [%]"
1,CC1CCc2sc(C(=O)NC3CCCCC3)cc2C1 (centres unmarked),-5.4
2,Cc1cc(C(=O)CN2CCN(CC(=O)Nc3cccc(F)c3)CC2)c(C)n1C1CC1,-56.2
3,O=C(C1=C[C@H](C2CCCCC2)C[C@H](OCCCCO)O1)N1CCN(Cc2ccccc2)CC1,-46.4
4,CCOC(=O)c1c(CSC(=N)N)n(-c2ccccc2)c2cc(Br)c(OC(C)=O)cc12,-77.9
5,COc1ccc(OC)c(-c2nc(CN3CCN(C(=O)c4ccco4)CC3)c(C)o2)c1,-21.9
6,Cc1cc(Cl)ccc1OCC(=O)N1CCCCC1,-0.846
7,CC(C)(C)OC(=O)NCCCCCc1nnc(SCC(=O)Nc2cccc(Cl)c2)o1,-50.7
8,COc1ccc(CNC(=O)CN(Cc2ccc(Cl)cc2)S(=O)(=O)c2ccccc2)cc1,-12.5
9,O=C(Nc1ccccc1)N(CCc1nc2ccccc2[nH]1)C1CCCC1,-24
10,c1ccc(Nc2c3c(nc4ncnn24)CCC3)cc1,-54.5
11,Cc1ccccc1C1c2[nH]c3ccccc3c2CCN1Cc1cccn1-c1ncccn1 (centres unmarked),-46.3
12,O=C(Cc1csc(NC(=O)Nc2cccc(Cl)c2)n1)NCc1ccccn1,-5.14
13,COc1ccc(CCN2C(=O)N(c3ccc(OC)cc3)C(=O)C2CC(=O)Nc2ccc(OC)cc2)cc1 (centres unmarked),7.46
14,Cc1c(NS(=O)(=O)c2cccc(C(=O)NCc3ccncc3)c2)c(=O)n(-c2ccccc2)n1C,6.38
15,CC(Oc1ccc2c3c(c(=O)oc2c1)CCCC3)C(=O)NCc1ccncc1 (centres unmarked),4.36
16,COc1ccc(C(=O)C2CCCN(Cc3c(C)[nH]c4ccccc34)C2)c(OC)c1 (centres unmarked),-70.1
17,CC(=O)Oc1ccc(/C(C)=N/N2CCN(Cc3ccc(C)cc3)CC2)cc1,-73.2
18,O=C(NCc1ccc(F)cc1)C1CCCN(c2cnccn2)C1 (centres unmarked),-65
19,CCc1ccc(NC(=S)NC2CC3CCCC(C2)N3Cc2cccs2)cc1 (centres unmarked),-20.4
20,CCOc1ccc(NC(=O)N2CCC(n3nnc4ccccc43)CC2)cc1,-15.4
21,O=[N+]([O-])c1ccc2c(c1N1CCCCC1)=NC1(CCCCC1)[N+]=2[O-],-8.78
22,CCOC(=O)c1cnc2c(C)cc(C)cc2c1NCCCN1CCOCC1,-59.7
23,Cc1nc(C)c(-c2ccc(SCc3ccc(Cl)cc3)nn2)s1,-14.7

row,SMILES,"hERG current change (%, negative = inhibition) at 10uM [%]"
1,O=C1/C(=C/N(C(=O)c2ccco2)c2ccc(Br)cc2)Sc2ccccc21,-7.76
2,COc1ccccc1CNS(=O)(=O)c1cc2c3c(c1)CCN3C(=O)CC2,-4.02
3,CC1(C)Cc2c(cnn2-c2ccc(F)cc2)C(NC(=O)C2CCC2)C1 (centres unmarked),-79.2
4,CC1Cc2ccccc2N1S(=O)(=O)c1cccc(C(=O)NCc2ccncc2)c1 (centres unmarked),-34.9
5,Cc1c(C(=O)NCC2COc3ccccc3O2)oc2ccc(S(=O)(=O)N3CC(C)CC(C)C3)cc12 (centres unmarked),12.4
6,CCOC(=O)c1cccc(NC(=O)/C(=C\c2ccccc2)NC(=O)c2ccccc2Cl)c1,3.62
7,COC(=O)C1=C2c3[nH]c4ccccc4c3CCN2C(=O)CC1,-23.1
8,COc1cc(CN2CCN(S(=O)(=O)c3ccccc3)CC2)cc(OC)c1OC.O=C(O)C(=O)O,-5.31
9,Cc1ccc2ccc(C(Nc3ccccn3)c3ccccc3)c(O)c2n1 (centres unmarked),-3.72
10,CC(=O)N1c2ccc(S(=O)(=O)N3CCC(C(=O)NC4CCC(C)CC4)CC3)cc2CC1C (centres unmarked),17.3
11,CCn1c(/N=C/c2ccccc2NS(=O)(=O)c2ccc(C)cc2)nc2ccccc21,-19.8
12,Cc1ccc(NC(=S)N(CCCN2CCOCC2)Cc2cccnc2)cc1C,7.44
13,O=C(C1CCN(S(=O)(=O)c2cccc3cccnc23)CC1)N1CCn2c1nc1ccccc12,-9.66
14,O=C1COc2ccc(S(=O)(=O)NCCc3ccccc3)cc2N1,10.7
15,CCN(Cc1ccccc1)C(=O)CSc1n[nH]c(N)n1,33.6
16,O=C(NC1CCCCC1)N1CCCC(c2nc(-c3cccs3)no2)C1 (centres unmarked),-10.5
17,O=C(O)c1cc(-c2ccc3c(c2)OCO3)nc2ccc(Br)cc12,9.07
18,CCCc1nnc(NC(=O)c2ccncc2)s1,-3.78
19,COc1ccc(N2CCN(C(CNC(=O)c3cccc(Cl)c3)c3cccnc3)CC2)cc1 (centres unmarked),-38.7
20,O=C(c1ccc2nc(-c3ccco3)c(-c3ccco3)nc2c1)N1CCN(c2ccccc2)CC1,-15.4
21,O=C(/C=C/c1ccc(Cl)cc1)NC1CCS(=O)(=O)C1 (centres unmarked),-58.7
22,COc1ccc(OCCCNCCc2ccccc2)cc1.O=C(O)C(=O)O,-57
23,O=C(CCn1cccc1)NC1CCCc2ccccc21 (centres unmarked),4.95

row,SMILES,"hERG current change (%, negative = inhibition) at 10uM [%]"
1,Cc1cc(OCc2cc(C(=O)N(C)CCCN3CCOCC3)no2)cc(C)c1Cl,-58
2,CC(OC(=O)c1snc(C(=O)NC2CCCCC2)c1N)C(=O)NC1CCCCC1 (centres unmarked),-3.99
3,CCCN1CCN(CCCNC(=O)c2ccc3nc(N4CCC(C)CC4)sc3c2)CC1,-50.7
4,COc1cc(Cl)c(C)cc1NC(=O)CN1CCCCCC1,-0.067
5,O=C(N/N=C/c1ccc([N+](=O)[O-])cc1)C(=O)N1CCCC1,13.5
6,CCSc1oc(-c2ccco2)nc1S(=O)(=O)c1ccccc1,-12.8
7,CC(C)(C)C(=O)Cn1ncc(N2CCOCC2)c(Cl)c1=O,-71.9
8,O=C(Cn1ncc2c3ccccc3n(Cc3ccccc3)c2c1=O)NCCCN1CCOCC1,-45.2
9,O=C(NC(=S)N1CCCC1)c1cccc([N+](=O)[O-])c1,19.9
10,O=c1c2ccccc2[nH]c(=S)n1CCCN1CCOCC1,8.73
11,COc1ccc2cc(C(=O)C3CCCN(Cc4cnc(C)s4)C3)ccc2c1 (centres unmarked),-28.8
12,O=C(COC(=O)c1ccccc1C(=O)c1ccccc1)NCCc1ccc(Cl)cc1Cl,-31.9
13,CCOC(=O)CN1CCC(c2ccccc2)CC1,-2.19
14,CCOC(=O)N1CCN(C(=O)c2cc3c(=O)n4cccc(C)c4nc3s2)CC1,-9.84
15,Cc1nc2c(-c3ccccc3)c(C)nn2c(C)c1CCC(=O)NC(C)CCc1ccco1 (centres unmarked),-66.6
16,O=C(C1=C[C@H](C2CC2)C[C@H](OCCCCO)O1)N1CCN(Cc2ccccc2)CC1,-12.5
17,O=C(CN1C2CCC1CC(O)(c1cccnc1)C2)Nc1ccc2c(c1)OCO2 (centres unmarked),-53.1
18,CCOC(=O)Nc1ccc(C)cc1NC(=O)OCC,11.7
19,C[n+]1ccccc1/C=C1\Sc2ccccc2N1CCO.[I-],-2.79
20,CCCNC(=O)C12CCC(C)(C(=O)O1)C2(C)C (centres unmarked),17.2
21,O=C(Nc1ccc2c(c1)CCC2)C1CCCN(c2ncccn2)C1 (centres unmarked),-2.53
22,CCN(CC)c1ccc(C2C(C(C)=O)C(=O)CC(C)(O)C2C(C)=O)cc1 (centres unmarked),-13.4
23,Cn1c(=O)n(Cc2ccc(Cl)cc2)c(=O)c2c1nc1n2CCN1Cc1ccco1,-21.5
